# Among all 5,500 compounds or so, about 2,000 (36%) were called active. About 18% were inconclusive and are not listed. This is one part of the list. Unmarked numbers belong to inactive results. No stated cut-off is given here; in the data, active means normalized growth mostly below about 0.91 (no sharp cut-off); inconclusive means no clear call, values can overlap the other calls; inactive means mostly above about 0.92.
# Assay: chemical genetic growth profiling, strain panel (AID 1159580);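 further: tested at 20 µM; growth read once vehicle control cultures reached saturation at 30 °C; 1 = growth at the plate median or of vehicle wells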
# Conditions: S. cerevisiae deletion strains, growth OD
smiles,measurement,setting,value
O=C(Nc1cccc2ccccc12)c1ccccc1O,normalized growth,"locus YAR019C, strain CDC15, stronger effect = lower value",0.848 (active)
same,normalized growth,"locus YBL105C, strain PKC1, stronger effect = lower value",0.862 (active)
same,normalized growth,"locus YBR135W, strain CKS1, stronger effect = lower value",0.85 (active)
same,normalized growth,"locus YBR136W, strain MEC1, stronger effect = lower value",0.834 (active)
same,normalized growth,"locus YBR160W, strain CDC28, stronger effect = lower value",0.872 (active)
same,normalized growth,"locus YDL017W, strain CDC7, stronger effect = lower value",0.866 (active)
same,normalized growth,"locus YDL028C, strain MPS1, stronger effect = lower value",0.816 (active)
same,normalized growth,"locus YDL101C, strain DUN1, stronger effect = lower value",0.93
same,normalized growth,"locus YDL108W, strain KIN28, stronger effect = lower value",0.827 (active)
same,normalized growth,"locus YDL132W, strain cdc53, stronger effect = lower value",0.834 (active)
same,normalized growth,"locus YDL214C, strain PRR2, stronger effect = lower value",0.563 (active)
same,normalized growth,"locus YDR052C, strain DBF4, stronger effect = lower value",0.83 (active)
same,normalized growth,"locus YDR054C, strain cdc34, stronger effect = lower value",0.842 (active)
same,normalized growth,"locus YDR226W, strain ADK1, stronger effect = lower value",0.856 (active)
same,normalized growth,"locus YDR477W, strain SNF1, stronger effect = lower value",0.563 (active)
same,normalized growth,"locus YER123W, strain YCK3, stronger effect = lower value",0.432 (active)
same,normalized growth,"locus YER133W, strain GLC7, stronger effect = lower value",0.524 (active)
same,normalized growth,"locus YFL009W, strain cdc4, stronger effect = lower value",0.837 (active)
same,normalized growth,"locus YFL029C, strain CAK1, stronger effect = lower value",0.845 (active)
same,normalized growth,"locus YFR003C, strain YPI1, stronger effect = lower value",0.854 (active)
same,normalized growth,"locus YFR019W, strain FAB1, stronger effect = lower value",0.781
same,normalized growth,"locus YFR028C, strain CDC14, stronger effect = lower value",0.846 (active)
same,normalized growth,"locus YGR040W, strain KSS1, stronger effect = lower value",0.557 (active)
same,normalized growth,"locus YGR052W, strain FMP48, stronger effect = lower value",0.556 (active)
same,normalized growth,"locus YGR092W, strain DBF2, stronger effect = lower value",0.324 (active)
same,normalized growth,"locus YHR030C, strain SLT2, stronger effect = lower value",0.505 (active)
same,normalized growth,"locus YHR079C, strain IRE1, stronger effect = lower value",0.405 (active)
same,normalized growth,"locus YHR082C, strain KSP1, stronger effect = lower value",0.576 (active)
same,normalized growth,"locus YHR205W, strain SCH9, stronger effect = lower value",0.687
same,normalized growth,"locus YIL147C, strain SLN1, stronger effect = lower value",0.831 (active)
same,normalized growth,"locus YJL095W, strain BCK1, stronger effect = lower value",0.488 (active)
same,normalized growth,"locus YJL128C, strain PBS2, stronger effect = lower value",0.823
same,normalized growth,"locus YJL157C, strain FAR1, stronger effect = lower value",0.492 (active)
same,normalized growth,"locus YJR016C, strain ILV3, stronger effect = lower value",0.852 (active)
same,normalized growth,"locus YJR066W, strain TOR1 (second series), stronger effect = lower value",0.645
same,normalized growth,"locus YJR066W, strain TOR1, stronger effect = lower value",0.479 (active)
same,normalized growth,"locus YKL048C, strain ELM1, stronger effect = lower value",0.768 (active)
same,normalized growth,"locus YKL067W, strain YNK1, stronger effect = lower value",0.555 (active)
same,normalized growth,"locus YKL101W, strain HSL1, stronger effect = lower value",0.585 (active)
same,normalized growth,"locus YKL193C, strain SDS22, stronger effect = lower value",0.843 (active)
same,normalized growth,"locus YKL203C, strain TOR2, stronger effect = lower value",0.572 (active)
same,normalized growth,"locus YLR113W, strain HOG1, stronger effect = lower value",0.327 (active)
same,normalized growth,"locus YLR133W, strain CKI1, stronger effect = lower value",0.595 (active)
same,normalized growth,"locus YLR403W, strain SFP1, stronger effect = lower value",0.552 (active)
same,normalized growth,"locus YML070W, strain DAK1, stronger effect = lower value",0.519 (active)
same,normalized growth,"locus YMR001C, strain CDC5, stronger effect = lower value",0.838 (active)
same,normalized growth,"locus YMR205C, strain PFK2 (second series), stronger effect = lower value",0.53 (active)
same,normalized growth,"locus YMR277W, strain FCP1, stronger effect = lower value",0.839 (active)
same,normalized growth,"locus YNL006W, strain LST8, stronger effect = lower value",0.858 (active)
same,normalized growth,"locus YNL020C, strain ARK1, stronger effect = lower value",0.529 (active)
same,normalized growth,"locus YNL161W, strain CBK1, stronger effect = lower value",0.864 (active)
same,normalized growth,"locus YNL183C, strain NPR1, stronger effect = lower value",0.443 (active)
same,normalized growth,"locus YNL207W, strain RIO2, stronger effect = lower value",0.834 (active)
same,normalized growth,"locus YNL222W, strain SSU72, stronger effect = lower value",0.847 (active)
same,normalized growth,"locus YNL307C, strain MCK1 (second series), stronger effect = lower value",0.571 (active)
same,normalized growth,"locus YOL078W, strain AVO1, stronger effect = lower value",0.847 (active)
same,normalized growth,"locus YOL136C, strain PFK27, stronger effect = lower value",0.533 (active)
same,normalized growth,"locus YOR061W, strain CKA2, stronger effect = lower value",0.608 (active)
same,normalized growth,"locus YOR119C, strain RIO1, stronger effect = lower value",0.549 (active)
same,normalized growth,"locus YOR231W, strain MKK1, stronger effect = lower value",0.426 (active)
same,normalized growth,"locus YOR329C, strain SCD5, stronger effect = lower value",0.857 (active)
same,normalized growth,"locus YPL031C, strain PHO85, stronger effect = lower value",0.526 (active)
same,normalized growth,"locus YPL153C, strain RAD53, stronger effect = lower value",0.52 (active)
same,normalized growth,"locus YPL204W, strain HRR25, stronger effect = lower value",0.52 (active)
same,normalized growth,"locus YPL209C, strain IPL1, stronger effect = lower value",0.86 (active)
same,normalized growth,"locus YPL256C, strain CLN2, stronger effect = lower value",0.547 (active)
same,normalized growth,"locus YPR025C, strain CCL1, stronger effect = lower value",0.855 (active)
same,normalized growth,"locus YPR106W, strain ISR1, stronger effect = lower value",0.896
same,normalized growth,"locus YPR111W, strain DBF20, stronger effect = lower value",0.884
same,normalized growth,"strain NNK1, stronger effect = lower value",0.87 (active)
same,normalized growth,"strain TSCII, stronger effect = lower value",0.833 (active)
NC(=NCCCC(N)C(=O)O)N[N+](=O)[O-] (centres undefined),normalized growth,"locus YAL040C, strain CLN3, stronger effect = lower value",0.999
same,normalized growth,"locus YCL061C, strain MRC1 (second series), stronger effect = lower value",1
same,normalized growth,"locus YDR363W, strain ESC2, stronger effect = lower value",1.03
same,normalized growth,"locus YER002W, strain NOP16, stronger effect = lower value",1
same,normalized growth,"locus YGR229C, strain SMI1, stronger effect = lower value",1.02
same,normalized growth,"locus YJR075W, strain HOC1, stronger effect = lower value",1.02
same,normalized growth,"locus YMR263W, strain SAP30, stronger effect = lower value",1
same,normalized growth,"locus YMR307W, strain GAS1, stronger effect = lower value",1
same,normalized growth,"locus YNL128W, strain TEP1, stronger effect = lower value",1.02
same,normalized growth,"locus YNL175C, strain NOP13, stronger effect = lower value",1
same,normalized growth,"locus YNL197C, strain WHI3, stronger effect = lower value",1.01
same,normalized growth,"locus YNL224C, strain SQS1, stronger effect = lower value",1.01
same,normalized growth,"locus YOR083W, strain WHI5 (second series), stronger effect = lower value",1.02

# Source: PubChem BioAssay AID1159580 (chemical genetic matrix, 2015)
